Experimental data published in PubChem BioAssay AID1159580 (chemical genetic matrix, 2015).
“And” between values parts separate entries of the source, which are not always exact repeats. Equal values may be shown once. Screen size: about 5,500 compounds; about 2,000 (36%) were called active. Not shown: some 18% with an inconclusive outcome. No stated cut-off is given here; in the data, active means normalized growth mostly below about 0.91 (no sharp cut-off); inconclusive means no clear call, values can overlap the other calls; inactive means mostly above about 0.92. Some of the results follow.

Assay: chemical genetic growth profiling, strain panel (AID 1159580);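 further: tested at 20 µM; growth read once vehicle control cultures reached saturation at 30 °C; 1 = growth at the plate median or of vehicle wells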
Settings: S. cerevisiae deletion strains, growth OD

Measured: normalized growth

O=C(O)c1cc(=O)c2c(OCC(O)COc3cccc4oc(C(=O)O)cc(=O)c34)cccc2o1
inactive: locus YAL013W, strain DEP1, stronger effect = lower value 1.01 | locus YAL021C, strain ccr4, stronger effect = lower value 0.964 | locus YAL026C, strain drs2, stronger effect = lower value 1.01 | locus YAL030W, strain snc1, stronger effect = lower value 0.996 | locus YBL061C, strain skt5, stronger effect = lower value 0.977 | locus YBR009C, strain hhf1, stronger effect = lower value 0.994 | locus YBR021W, strain FUR4, stronger effect = lower value 1.01 | locus YBR023C, strain chs3, stronger effect = lower value 0.992 | locus YBR171W, strain sec66, stronger effect = lower value 0.96 | locus YBR229C, strain ROT2, stronger effect = lower value 1.01 | locus YBR231C, strain swc5, stronger effect = lower value 0.963 | locus YBR279W, strain paf1, stronger effect = lower value 0.995 | locus YCL011C, strain gbp2, stronger effect = lower value 1 | locus YCL016C, strain dcc1, stronger effect = lower value 1.02 | locus YCL029C, strain bik1, stronger effect = lower value 1.02 | locus YCL061C, strain MRC1, stronger effect = lower value 0.983 | locus YCL069W, strain vba3, stronger effect = lower value 0.977 | locus YCR088W, strain abp1, stronger effect = lower value 0.974 | locus YDL005C, strain med2, stronger effect = lower value 0.974 | locus YDL035C, strain GPR1, stronger effect = lower value 1.01 | locus YDL040C, strain nat1, stronger effect = lower value 0.964 | locus YDL074C, strain BRE1, stronger effect = lower value 1.01 | locus YDL101C, strain DUN1, stronger effect = lower value 1.01 | locus YDL185W, strain tfp1, stronger effect = lower value 1.03 | locus YDL192W, strain arf1, stronger effect = lower value 1.02 | locus YDR001C, strain nth1, stronger effect = lower value 0.971 | locus YDR069C, strain doa4, stronger effect = lower value 0.971 | locus YDR101C, strain arx1, stronger effect = lower value 1.03 | locus YDR137W, strain rgp1, stronger effect = lower value 0.973 | locus YDR159W, strain sac3, stronger effect = lower value 0.926 | locus YDR162C, strain NBP2, stronger effect = lower value 1.01 | locus YDR195W, strain ref2 0.896 | locus YDR297W, strain sur2, stronger effect = lower value 0.987 | locus YDR318W, strain mcm21, stronger effect = lower value 1.02 | locus YDR334W, strain swr1, stronger effect = lower value 0.969 | locus YDR335W, strain msn5, stronger effect = lower value 0.967 | locus YDR388W, stronger effect = lower value 1.02 | locus YDR392W, strain spt3, stronger effect = lower value 1.03 | locus YDR502C, strain sam2, stronger effect = lower value 1 | locus YEL003W, strain gim4, stronger effect = lower value 0.955 | locus YEL037C, strain rad23, stronger effect = lower value 0.955 | locus YEL061C, strain CIN8 (second series), stronger effect = lower value 0.964 | locus YEL061C, strain CIN8, stronger effect = lower value 1.01 | locus YER015W, strain faa2, stronger effect = lower value 0.99 | locus YER016W, strain bim1, stronger effect = lower value 0.996 | locus YER110C, stronger effect = lower value 1.03 | locus YER111C, strain swi4, stronger effect = lower value 0.972 | locus YER155C, strain BEM2 (second series), stronger effect = lower value 0.935 | locus YER155C, strain BEM2, stronger effect = lower value 1.01 | locus YER167W, strain BCK2, stronger effect = lower value 1.01 | locus YFR010W, strain ubp6, stronger effect = lower value 0.969 | locus YGL078C, strain dbp3, stronger effect = lower value 1.01 | locus YGL086W, strain mad1, stronger effect = lower value 1 | locus YGL167C, strain pmr1, stronger effect = lower value 0.96 | locus YGL173C, strain kem1, stronger effect = lower value 0.959 | locus YGL227W, strain vid30, stronger effect = lower value 0.977 | locus YGL240W, strain doc1, stronger effect = lower value 0.959 | locus YGL248W, strain PDE1, stronger effect = lower value 1.01 | locus YGL253W, strain hxk2, stronger effect = lower value 0.983 | locus YGR135W, strain pre9, stronger effect = lower value 1.02 | locus YGR229C, strain SMI1, stronger effect = lower value 1.02 | locus YGR252W, strain gcn5, stronger effect = lower value 1.03 | locus YHR013C, strain ard1, stronger effect = lower value 0.979 | locus YHR027C, strain rpn1, stronger effect = lower value 0.989 | locus YHR030C, strain SLT2, stronger effect = lower value 1.01 and 1 | locus YHR079C, strain IRE1 (second series), stronger effect = lower value 1.03 | locus YHR079C, strain IRE1, stronger effect = lower value 1 | locus YHR094C, strain hxt1, stronger effect = lower value 1.02 | locus YHR129C, strain ARP1, stronger effect = lower value 1.01 | locus YHR142W, strain chs7, stronger effect = lower value 0.966 | locus YHR200W, strain rpn10, stronger effect = lower value 1.02 | locus YIL066C, strain RNR3, stronger effect = lower value 1.01 | locus YIL073C, strain SPO22, stronger effect = lower value 1.06 | locus YIL125W, strain kgd1, stronger effect = lower value 1.02 | locus YIR030C, strain dcg1, stronger effect = lower value 1.03 | locus YJL092W, strain hpr5, stronger effect = lower value 0.978 | locus YJL095W, strain BCK1 (second series), stronger effect = lower value 0.974 | locus YJL095W, strain BCK1, stronger effect = lower value 1.02 and 0.989 | locus YJL115W, strain asf1, stronger effect = lower value 0.967 | locus YJL129C, strain trk1, stronger effect = lower value 0.931 | locus YJL134W, strain LCB3, stronger effect = lower value 1.01 | locus YJL154C, strain vps35, stronger effect = lower value 0.962 | locus YJL164C, strain tpk1, stronger effect = lower value 1 | locus YJL166W, strain qcr8, stronger effect = lower value 0.953 | locus YJL168C, strain set2, stronger effect = lower value 1.02 | locus YJL187C, strain SWE1 (second series), stronger effect = lower value 1.02 | locus YJR043C, strain POL32, stronger effect = lower value 0.998 | locus YJR066W, strain TOR1, stronger effect = lower value 0.992 | locus YJR075W, strain HOC1, stronger effect = lower value 1.01
